Reference: the supplement of paper PMC6555819

Tests used:
Assay in all cases: PBM binding z-score (relative to random genomic background probes); higher = stronger binding; sequences stand for … in GC…GCGATTGACAGCGTAGAATGAAGG
[1] = system: FXR:RXRa (NR concentration 270 nM, RXRa partner concentration 90 nM)
Outline: (§1)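 Probes were double-stranded and carried 34-nt variable regions with direct-repeat seeds, single-nucleotide variants, half-site ablations and random human genomic background sequences, printed on custom Agilent 4×180K protein-binding microarrays. Arrays were incubated 1 h with ligand-free nuclear receptor dimers in PBS pH 7.4, 2% milk, 0.02% Triton X-100, 1 mM DTT, 0.2 mg/mL BSA and 0.4 mg/ml salmon testes DNA. Antibodies against each partner (one per run) detected binding, and scanned fluorescence was regression-normalized. Binding z-scores use the random background probes as reference.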

[2] = system: LXRa:RXRa (NR concentration 270 nM, RXRa partner concentration 90 nM)
Outline: as §1

[3] = system: LXRa homodimer (NR concentration 270 nM)
Outline: as §1

[4] = system: LXRb:RXRa (NR concentration 270 nM, RXRa partner concentration 90 nM)
Outline: as §1

[5] = system: LXRb homodimer (NR concentration 270 nM)
Outline: as §1

[6] = system: PPARa:RXRa (NR concentration 270 nM, RXRa partner concentration 90 nM)
Outline: as §1

[7] = system: PPARg:RXRa (NR concentration 180 nM, RXRa partner concentration 90 nM)
Outline: as §1

[8] = system: PPARg:RXRa 270nM:90nM, anti-RXR (NR concentration 270 nM, RXRa partner concentration 90 nM)
Outline: as §1

[9] = system: PPARg:RXRa 30nM:10nM, anti-RXR (NR concentration 30 nM, RXRa partner concentration 10 nM)
Outline: as §1

[10] = system: PPARg:RXRa 90nM:30nM, anti-RXR (NR concentration 90 nM, RXRa partner concentration 30 nM)
Outline: as §1

[11] = system: PPARg:RXRa DBDmut IVT, anti-RXR (DBD mutation: RXRa K156A/R161A, NR concentration 270 nM, RXRa partner concentration 90 nM)
Outline: as §1

[12] = system: PPARg:RXRa IVT, anti-PPARg (NR concentration 270 nM, RXRa partner concentration 90 nM)
Outline: as §1

[13] = system: PPARg DBDmut:RXRa IVT, anti-PPARg (DBD mutation: PPARg1 K132A/R137A, NR concentration 270 nM, RXRa partner concentration 90 nM)
Outline: as §1

[14] = system: PPARg DBDmut IVT, anti-PPARg (DBD mutation: PPARg1 K132A/R137A, NR concentration 270 nM)
Outline: as §1

[15] = system: PPARg homodimer (NR concentration 180 nM)
Outline: as §1

[16] = system: PXR:RXRa (NR concentration 270 nM, RXRa partner concentration 90 nM)
Outline: as §1

[17] = system: PXR homodimer (NR concentration 270 nM)
Outline: as §1

[18] = system: RARa:RXR (NR concentration 270 nM, RXRa partner concentration 90 nM)
Outline: as §1

[19] = system: RARa homodimer (NR concentration 270 nM)
Outline: as §1

[20] = system: RARb:RXRa (NR concentration 270 nM, RXRa partner concentration 90 nM)
Outline: as §1

Sequence | PBM binding z-score [1] | PBM binding z-score [2] | PBM binding z-score [3] | PBM binding z-score [4] | PBM binding z-score [5] | PBM binding z-score [6] | PBM binding z-score [7] | PBM binding z-score [8] | PBM binding z-score [9] | PBM binding z-score [10] | PBM binding z-score [11] | PBM binding z-score [12] | PBM binding z-score [13] | PBM binding z-score [14] | PBM binding z-score [15] | PBM binding z-score [16] | PBM binding z-score [17] | PBM binding z-score [18] | PBM binding z-score [19] | PBM binding z-score [20]
CCTACTGAGCCATTCAGAGGTCATTGATCATATG | 2.84 | 4.67 | 6.83 | 3.88 | 1.24 | 3.63 | 0.797 | 1.84 | 0.239 | 1.39 | 0.787 | 1.12 | 0.0537 | 0.233 | 3.19 | 4.96 | 3.63 | 4.44 | 1.71 | 2.87
TCTTGTAGATCAACAGAGGTTAAGAAAGTGCGCT | 0.849 | 3.72 | 0.564 | 2.19 | -0.36 | 2.09 | 0.162 | 1.64 | 2.33 | 1.98 | 1.7 | 0.862 | 0.181 | 0.408 | 0.896 | 3.06 | 0.45 | 1.95 | 0.0806 | 1.18
CCTAGAAGGCCAGGGTCACTCAAGCATTTCGCTT | 2.51 | 1.79 | -0.266 | 2.02 | -0.312 | 3.12 | 0.628 | 1.35 | -0.294 | 0.786 | 0.376 | 0.709 | -1.14 | -1.39 | 1.89 | 2.81 | 0.284 | 3.21 | 1.23 | 3.06
GCTGCTAGGTCAGGTTGGTCAGCGAACGGGTACG | 1.22 | 0.707 | -0.269 | 0.492 | -0.499 | 1.3 | 0.347 | 0.793 | -0.213 | 0.414 | 2.7 | 2.09 | 0.222 | -1.25 | 0.933 | 0.281 | -0.36 | 0.76 | -0.581 | 3.31
TCATATAGGTAAAATGTGAAAGTCGGTGTGGTAA | 0.975 | 0.902 | 0.119 | 0.595 | 0.134 | 2.27 | 3.1 | 4.54 | 4.42 | 4.95 | 4.79 | 2.51 | 0.236 | 0.643 | 0.891 | 0.357 | 0.248 | 0.634 | 0.307 | 0.176
CCTAGTTGGTCAGGATGTCACACACCGGATATGA | -0.184 | -0.0235 | 0.256 | 0.227 | 0.348 | 0.0864 | 0.898 | 0.76 | -0.14 | 0.424 | 0.536 | 1.16 | 0.182 | 0.583 | 1.42 | 0.0986 | 0.254 | 0.0158 | 1.18 | 0.798
ATCGAAAGGTCGAGCTGAGTATAGAGAAAGGGAA | 4.53 | 3.69 | -0.419 | 2.54 | 0.538 | 4.36 | 2.96 | 3.02 | 1.22 | 1.96 | -0.357 | 1.22 | 1.33 | 0.108 | 0.956 | 2.5 | -0.467 | 2.89 | 0.139 | 3.94
AAAATGAGGTTACCAAAGATCAGGGAAACGCTTG | 2.21 | 6.37 | -0.0548 | 3.4 | -0.136 | 3.71 | 3.49 | 3.24 | 1.2 | 2.53 | 4.97 | 4.33 | 2.73 | 0.928 | 0.63 | 1.71 | 0.241 | 2.47 | -0.123 | 2.31
ATCTCTAGGTAAAAGTTTAGTGAATCCCGAGGAT | 0.336 | 0.276 | 0.317 | 0.0669 | 1.09 | 2.34 | 3.7 | 4.99 | 2.89 | 5.11 | 2.01 | 2.09 | 0.984 | 0.97 | 0.897 | 0.34 | 0.253 | 0.103 | 0.693 | 0.667
GCTATTAGTCGAAAGGGCAACCGAATGATTCTCG | 0.296 | 0.236 | 0.214 | 0.479 | -0.262 | 1.74 | 2.25 | 4.04 | 2.32 | 3.76 | 0.549 | 0.458 | 0.65 | 0.0546 | 0.852 | 0.446 | -0.0421 | 0.942 | 0.125 | 2.07
CATACAGGGTCAGCTAGGCCAGAGTTGGGACGGC | 4.25 | 2.86 | -0.145 | 2.06 | 0.341 | 4.17 | 3.24 | 2.97 | 0.45 | 1.6 | 1.33 | 2.34 | 0.63 | 0.195 | 0.968 | 1.85 | -0.0328 | 2.78 | 0.28 | 4.17
ATATGTAGGTTAGCTGGGCTCATTCAGACTAGGC | -0.0917 | -0.146 | -0.339 | -0.294 | -0.171 | 1.98 | 2.71 | 2.34 | 0.752 | 1.5 | 6.55 | 5.57 | 1.42 | 1.63 | 0.611 | -0.0149 | -0.367 | 0.11 | 0.493 | 0.456
ACTTACGGGTCAACGAGGGTATAGCACGCGTATA | 6.96 | 4.31 | 0.258 | 3.79 | 0.591 | 5.61 | 5.35 | 5.06 | 1.72 | 3.63 | 2.86 | 3.73 | 1.66 | 1.29 | 2.05 | 4.29 | 1.09 | 4.78 | 0.643 | 4.05
TCTTGTAGATCAACAGCAGGTTAAGAAAGATCGA | 0.263 | 0.476 | -0.0928 | 0.569 | -0.319 | 0.609 | -0.21 | 1.17 | 2.61 | 1.7 | 1.66 | 0.684 | -0.0164 | 0.918 | -0.793 | 0.178 | -0.2 | 0.544 | 0.0361 | 0.0725
